Results published in ChEMBL document CHEMBL2218924, “A broad activity screen in support of a chemogenomic map for kinase signalling research and drug discovery” (Biochem J, 2013).

Columns and labels:
[1] = target: G protein-coupled receptor kinase 6 (Homo sapiens) (UniProt P43250); conditions: at 10 µM
[2] = target: T1, Rhodopsin kinase GRK7 (Homo sapiens) (UniProt Q8WTQ7); conditions: at 1 µM
T1 sequence (whole entry): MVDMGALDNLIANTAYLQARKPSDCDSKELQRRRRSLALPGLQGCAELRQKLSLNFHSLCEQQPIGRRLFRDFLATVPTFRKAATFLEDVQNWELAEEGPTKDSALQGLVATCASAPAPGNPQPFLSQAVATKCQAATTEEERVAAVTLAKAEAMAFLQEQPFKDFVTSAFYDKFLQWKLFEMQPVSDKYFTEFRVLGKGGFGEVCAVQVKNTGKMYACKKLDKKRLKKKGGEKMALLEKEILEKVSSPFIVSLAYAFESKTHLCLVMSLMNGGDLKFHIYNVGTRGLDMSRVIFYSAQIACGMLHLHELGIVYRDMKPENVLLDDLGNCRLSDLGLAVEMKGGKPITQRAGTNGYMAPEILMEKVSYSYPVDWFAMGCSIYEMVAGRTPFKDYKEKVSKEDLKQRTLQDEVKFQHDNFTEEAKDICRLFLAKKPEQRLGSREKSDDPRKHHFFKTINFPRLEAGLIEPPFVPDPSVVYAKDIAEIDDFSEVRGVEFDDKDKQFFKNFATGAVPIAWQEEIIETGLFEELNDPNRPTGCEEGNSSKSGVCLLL

[3] = target: T1, Rhodopsin kinase GRK7 (Homo sapiens); conditions: at 10 µM
[4] = target: Glycogen synthase kinase-3 alpha (Homo sapiens) (UniProt P49840); conditions: at 1 µM
[5] = target: Glycogen synthase kinase-3 alpha (Homo sapiens) (UniProt P49840); conditions: at 10 µM
[6] = target: Glycogen synthase kinase-3 beta (Homo sapiens) (UniProt P49841); conditions: at 10 µM
[7] = target: Homeodomain-interacting protein kinase 1 (Homo sapiens) (UniProt Q86Z02); conditions: at 1 µM
[8] = target: Homeodomain-interacting protein kinase 1 (Homo sapiens) (UniProt Q86Z02); conditions: at 10 µM
[9] = target: Homeodomain-interacting protein kinase 2 (Homo sapiens) (UniProt Q9H2X6); conditions: at 1 µM
Homeodomain-interacting protein kinase 2 (Homo sapiens), sequence (Q9H2X6 whole entry, looked up): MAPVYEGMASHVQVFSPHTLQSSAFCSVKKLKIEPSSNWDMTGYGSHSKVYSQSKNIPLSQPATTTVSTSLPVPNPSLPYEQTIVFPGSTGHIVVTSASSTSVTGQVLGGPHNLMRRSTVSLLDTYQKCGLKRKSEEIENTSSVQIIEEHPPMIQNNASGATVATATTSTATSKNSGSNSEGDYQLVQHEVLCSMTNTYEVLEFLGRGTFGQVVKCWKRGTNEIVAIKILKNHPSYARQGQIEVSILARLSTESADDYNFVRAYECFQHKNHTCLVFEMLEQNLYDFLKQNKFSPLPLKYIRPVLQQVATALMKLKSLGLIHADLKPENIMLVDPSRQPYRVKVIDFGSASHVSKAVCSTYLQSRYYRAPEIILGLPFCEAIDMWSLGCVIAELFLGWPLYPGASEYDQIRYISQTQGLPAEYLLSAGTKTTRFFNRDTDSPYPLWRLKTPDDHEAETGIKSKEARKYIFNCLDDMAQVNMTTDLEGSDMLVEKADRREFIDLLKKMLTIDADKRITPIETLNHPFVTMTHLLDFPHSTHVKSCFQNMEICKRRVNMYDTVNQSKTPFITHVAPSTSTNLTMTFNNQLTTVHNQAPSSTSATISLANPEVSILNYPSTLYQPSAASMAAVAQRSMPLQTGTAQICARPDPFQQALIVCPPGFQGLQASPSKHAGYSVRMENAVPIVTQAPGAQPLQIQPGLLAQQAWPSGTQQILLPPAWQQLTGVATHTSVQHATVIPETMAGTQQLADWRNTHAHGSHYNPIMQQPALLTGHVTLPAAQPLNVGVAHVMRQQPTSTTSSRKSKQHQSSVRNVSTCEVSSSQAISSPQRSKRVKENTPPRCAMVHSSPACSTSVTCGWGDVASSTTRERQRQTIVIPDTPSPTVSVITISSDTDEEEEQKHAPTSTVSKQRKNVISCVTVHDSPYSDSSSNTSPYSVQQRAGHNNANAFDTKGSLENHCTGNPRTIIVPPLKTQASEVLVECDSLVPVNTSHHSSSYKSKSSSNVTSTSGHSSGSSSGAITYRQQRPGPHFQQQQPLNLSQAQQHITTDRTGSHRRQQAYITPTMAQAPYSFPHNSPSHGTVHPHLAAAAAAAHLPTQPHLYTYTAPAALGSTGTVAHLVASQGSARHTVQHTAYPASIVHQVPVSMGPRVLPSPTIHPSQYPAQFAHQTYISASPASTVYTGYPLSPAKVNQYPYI

[10] = target: Homeodomain-interacting protein kinase 2 (Homo sapiens) (UniProt Q9H2X6); conditions: at 10 µM
[11] = target: Homeodomain-interacting protein kinase 3 (Homo sapiens) (UniProt Q9H422); conditions: at 1 µM
Homeodomain-interacting protein kinase 3 (Homo sapiens), sequence (Q9H422 whole entry, looked up): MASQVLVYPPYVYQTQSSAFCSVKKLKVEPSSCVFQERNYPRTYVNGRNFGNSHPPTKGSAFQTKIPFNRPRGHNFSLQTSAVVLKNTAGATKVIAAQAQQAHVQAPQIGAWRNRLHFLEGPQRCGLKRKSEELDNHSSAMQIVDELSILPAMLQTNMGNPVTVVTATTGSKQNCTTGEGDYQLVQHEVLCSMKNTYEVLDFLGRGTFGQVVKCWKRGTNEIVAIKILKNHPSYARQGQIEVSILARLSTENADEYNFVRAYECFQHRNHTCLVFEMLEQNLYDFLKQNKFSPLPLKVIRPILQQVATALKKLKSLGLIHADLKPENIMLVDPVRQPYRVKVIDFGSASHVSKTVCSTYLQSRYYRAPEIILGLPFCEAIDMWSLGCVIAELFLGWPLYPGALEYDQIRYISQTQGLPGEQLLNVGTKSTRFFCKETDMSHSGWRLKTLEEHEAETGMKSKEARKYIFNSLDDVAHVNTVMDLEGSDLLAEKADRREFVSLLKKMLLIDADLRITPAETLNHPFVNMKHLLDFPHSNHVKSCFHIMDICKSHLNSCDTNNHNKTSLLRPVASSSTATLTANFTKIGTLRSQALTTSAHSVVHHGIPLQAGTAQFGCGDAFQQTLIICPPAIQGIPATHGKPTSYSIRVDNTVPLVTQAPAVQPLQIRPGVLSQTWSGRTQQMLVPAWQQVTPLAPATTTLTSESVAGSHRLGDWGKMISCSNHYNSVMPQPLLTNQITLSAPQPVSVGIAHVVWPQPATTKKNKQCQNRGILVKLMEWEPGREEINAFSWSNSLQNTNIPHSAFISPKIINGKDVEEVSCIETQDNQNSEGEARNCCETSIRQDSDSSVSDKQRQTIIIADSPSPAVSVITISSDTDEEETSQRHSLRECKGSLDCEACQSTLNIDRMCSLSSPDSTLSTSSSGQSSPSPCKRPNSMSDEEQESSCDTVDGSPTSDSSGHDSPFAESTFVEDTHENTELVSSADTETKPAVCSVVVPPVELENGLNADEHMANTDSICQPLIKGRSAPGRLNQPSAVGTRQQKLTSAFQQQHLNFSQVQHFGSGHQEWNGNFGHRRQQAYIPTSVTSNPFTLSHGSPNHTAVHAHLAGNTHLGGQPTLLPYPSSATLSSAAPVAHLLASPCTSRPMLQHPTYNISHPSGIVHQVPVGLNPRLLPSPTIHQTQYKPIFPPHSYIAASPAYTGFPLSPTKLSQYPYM

[12] = target: Homeodomain-interacting protein kinase 3 (Homo sapiens) (UniProt Q9H422); conditions: at 10 µM
[13] = target: T2, Serine/threonine-protein kinase haspin (Homo sapiens) (UniProt Q8TF76); conditions: at 1 µM
T2 sequence (whole entry): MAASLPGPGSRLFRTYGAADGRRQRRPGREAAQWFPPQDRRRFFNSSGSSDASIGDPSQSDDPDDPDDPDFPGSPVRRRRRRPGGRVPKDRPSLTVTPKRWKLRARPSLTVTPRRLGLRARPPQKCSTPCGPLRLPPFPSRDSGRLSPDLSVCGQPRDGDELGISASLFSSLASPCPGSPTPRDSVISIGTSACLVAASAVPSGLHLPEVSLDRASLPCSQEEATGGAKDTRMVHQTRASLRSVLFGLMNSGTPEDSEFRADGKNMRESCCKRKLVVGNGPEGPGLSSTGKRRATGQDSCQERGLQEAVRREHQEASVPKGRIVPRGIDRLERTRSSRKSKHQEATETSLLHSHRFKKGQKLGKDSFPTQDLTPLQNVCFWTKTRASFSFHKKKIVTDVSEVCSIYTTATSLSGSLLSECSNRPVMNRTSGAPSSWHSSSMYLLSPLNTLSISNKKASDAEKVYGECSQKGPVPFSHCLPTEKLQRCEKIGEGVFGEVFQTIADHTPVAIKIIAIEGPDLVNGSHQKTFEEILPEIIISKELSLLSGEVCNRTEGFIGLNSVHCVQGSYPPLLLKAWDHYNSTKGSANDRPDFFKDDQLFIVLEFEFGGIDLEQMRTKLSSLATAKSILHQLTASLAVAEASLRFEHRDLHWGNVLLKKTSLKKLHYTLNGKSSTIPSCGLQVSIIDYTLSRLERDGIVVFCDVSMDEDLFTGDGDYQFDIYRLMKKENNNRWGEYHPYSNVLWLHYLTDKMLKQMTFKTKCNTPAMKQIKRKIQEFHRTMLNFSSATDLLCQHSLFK

[14] = target: T2, Serine/threonine-protein kinase haspin (Homo sapiens); conditions: at 10 µM
[15] = target: Tyrosine-protein kinase HCK (Homo sapiens) (UniProt P08631); conditions: at 1 µM
Tyrosine-protein kinase HCK (Homo sapiens), sequence (P08631 2-526 limits assumed): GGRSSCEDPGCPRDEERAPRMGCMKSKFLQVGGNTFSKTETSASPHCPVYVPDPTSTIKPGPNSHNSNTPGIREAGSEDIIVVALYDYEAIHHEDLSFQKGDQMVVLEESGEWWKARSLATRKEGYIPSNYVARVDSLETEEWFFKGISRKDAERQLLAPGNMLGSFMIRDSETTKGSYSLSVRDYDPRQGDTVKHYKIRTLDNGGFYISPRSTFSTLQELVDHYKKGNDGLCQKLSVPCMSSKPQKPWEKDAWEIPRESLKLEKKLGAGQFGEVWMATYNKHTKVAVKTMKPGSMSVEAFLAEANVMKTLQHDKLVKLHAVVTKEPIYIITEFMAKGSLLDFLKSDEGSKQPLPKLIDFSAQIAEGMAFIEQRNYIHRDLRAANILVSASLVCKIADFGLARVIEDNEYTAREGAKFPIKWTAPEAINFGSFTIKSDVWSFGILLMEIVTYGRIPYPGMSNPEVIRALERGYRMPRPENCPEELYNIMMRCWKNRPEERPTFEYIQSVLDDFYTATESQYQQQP

[16] = target: Tyrosine-protein kinase HCK (Homo sapiens) (UniProt P08631); conditions: at 10 µM
[17] = target: Tyrosine-protein kinase HCK (Homo sapiens) (UniProt P08631); conditions: at 1 µM; remark: listed apart in the source
[18] = target: Tyrosine-protein kinase HCK (Homo sapiens) (UniProt P08631); conditions: at 10 µM; remark: listed apart in the source
[19] = target: Insulin-like growth factor 1 receptor (Homo sapiens) (UniProt P08069); conditions: at 1 µM
Insulin-like growth factor 1 receptor (Homo sapiens), sequence (P08069 31-736 limits assumed): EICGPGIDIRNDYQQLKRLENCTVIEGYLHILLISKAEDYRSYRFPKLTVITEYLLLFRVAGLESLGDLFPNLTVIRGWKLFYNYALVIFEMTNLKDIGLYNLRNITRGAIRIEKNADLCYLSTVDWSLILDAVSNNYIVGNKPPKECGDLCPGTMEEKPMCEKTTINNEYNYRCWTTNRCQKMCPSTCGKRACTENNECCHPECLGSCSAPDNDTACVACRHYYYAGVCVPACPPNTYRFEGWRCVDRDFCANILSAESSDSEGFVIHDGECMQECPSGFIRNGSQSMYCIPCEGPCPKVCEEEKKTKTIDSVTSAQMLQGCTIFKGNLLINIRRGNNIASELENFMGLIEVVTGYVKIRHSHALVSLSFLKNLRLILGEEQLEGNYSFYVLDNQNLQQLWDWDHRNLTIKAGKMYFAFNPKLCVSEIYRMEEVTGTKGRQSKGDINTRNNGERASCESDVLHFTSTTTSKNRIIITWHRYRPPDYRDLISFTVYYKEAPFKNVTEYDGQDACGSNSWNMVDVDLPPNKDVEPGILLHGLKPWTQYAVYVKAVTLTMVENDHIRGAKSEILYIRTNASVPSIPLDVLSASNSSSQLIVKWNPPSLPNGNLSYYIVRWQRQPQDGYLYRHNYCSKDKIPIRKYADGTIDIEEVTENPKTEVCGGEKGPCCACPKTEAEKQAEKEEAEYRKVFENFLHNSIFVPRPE
Insulin-like growth factor 1 receptor (Homo sapiens), sequence (P08069 741-1367 limits assumed): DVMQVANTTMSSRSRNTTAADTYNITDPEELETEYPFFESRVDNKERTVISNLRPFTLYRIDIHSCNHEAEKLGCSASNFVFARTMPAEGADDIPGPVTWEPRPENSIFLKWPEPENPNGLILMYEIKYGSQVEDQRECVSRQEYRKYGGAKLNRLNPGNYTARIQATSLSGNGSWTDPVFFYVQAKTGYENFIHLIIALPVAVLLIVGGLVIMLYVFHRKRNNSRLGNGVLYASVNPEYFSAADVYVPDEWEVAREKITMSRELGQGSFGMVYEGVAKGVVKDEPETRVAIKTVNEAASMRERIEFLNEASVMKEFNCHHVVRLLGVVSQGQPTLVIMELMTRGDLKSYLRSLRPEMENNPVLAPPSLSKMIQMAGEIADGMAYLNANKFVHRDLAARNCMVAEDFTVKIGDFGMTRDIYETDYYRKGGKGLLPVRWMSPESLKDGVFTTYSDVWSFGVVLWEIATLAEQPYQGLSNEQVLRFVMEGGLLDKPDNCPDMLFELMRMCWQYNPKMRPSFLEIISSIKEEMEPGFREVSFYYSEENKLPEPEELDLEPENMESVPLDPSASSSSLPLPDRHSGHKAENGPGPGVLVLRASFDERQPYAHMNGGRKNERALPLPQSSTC

[20] = target: Glycogen synthase kinase-3 beta (Homo sapiens) (UniProt P49841); conditions: at 1 µM

G protein-coupled receptor kinase 6 (Homo sapiens), sequence (P43250 whole entry, looked up): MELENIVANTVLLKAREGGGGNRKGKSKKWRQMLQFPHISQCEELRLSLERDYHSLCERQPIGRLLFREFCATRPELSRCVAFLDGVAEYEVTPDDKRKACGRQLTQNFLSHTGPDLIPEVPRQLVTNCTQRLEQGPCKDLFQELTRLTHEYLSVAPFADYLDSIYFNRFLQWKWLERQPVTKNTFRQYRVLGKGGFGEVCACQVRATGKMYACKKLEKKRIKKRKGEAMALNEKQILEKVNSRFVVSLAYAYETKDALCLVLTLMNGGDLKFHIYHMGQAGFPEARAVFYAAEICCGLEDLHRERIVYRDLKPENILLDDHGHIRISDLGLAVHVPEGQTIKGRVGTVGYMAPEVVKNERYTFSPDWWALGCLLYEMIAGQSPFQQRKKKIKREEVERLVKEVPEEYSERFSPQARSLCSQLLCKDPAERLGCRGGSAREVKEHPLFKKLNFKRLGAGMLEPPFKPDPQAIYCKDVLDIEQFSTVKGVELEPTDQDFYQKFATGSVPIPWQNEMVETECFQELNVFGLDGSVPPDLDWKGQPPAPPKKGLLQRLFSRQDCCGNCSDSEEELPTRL

| SMILES | residual activity [1] | residual activity [2] | residual activity [3] | residual activity [4] | residual activity [5] | residual activity [6] | residual activity [7] | residual activity [8] | residual activity [9] | residual activity [10] | residual activity [11] | residual activity [12] | residual activity [13] | residual activity [14] | residual activity [15] | residual activity [16] | residual activity [17] | residual activity [18] | residual activity [19] | residual activity [20] |
| --- | --- | --- | --- | --- | --- | --- | --- | --- | --- | --- | --- | --- | --- | --- | --- | --- | --- | --- | --- | --- |
| C[S+]([O-])c1ccc(-c2nc(-c3ccc(F)cc3)c(-c3ccncc3)[nH]2)cc1 (stereo not given) | 102% | 109% | 108% | 86% | 49% | 34% | 102% | 97% | 110% | 100% | 110% | 102% | 88% | 35% | 105% | 52% | 93% | 61% | 102% | – |
| COc1ccc2c(c1)/C(=C/c1cnc[nH]1)C(=O)N2 | 76% | – | 42% | – | – | 4% | – | 52% | – | – | – | 49% | 37% | 13% | 71% | 33% | – | 49% | – | 42% |
| N/C(=N\[N+](=O)[O-])N/N=C\c1ccc(-c2cccc([N+](=O)[O-])c2)o1 | 94% | 100% | 91% | 99% | 78% | 97% | 99% | 100% | 82% | 83% | – | – | 97% | 80% | 70% | 49% | – | – | – | – |
| c1cc(-c2cnn3cc(-c4ccc(OCCN5CCCCC5)cc4)cnc23)ccn1 | – | – | – | 100% | 76% | – | 85% | 34% | 62% | 14% | – | 45% | 38% | 4% | 64% | 18% | 32% | 4% | – | – |
| COC(=O)[C@@]1(O)C[C@H]2O[C@]1(C)n1c3ccccc3c3c4c(c5c6ccccc6n2c5c31)C(=O)NC4 | 5% | 4% | 4% | 14% | 3% | 10% | 78% | 15% | 22% | -1% | 54% | -4% | 8% | 5% | 3% | 1% | 1% | 4% | 77% | 29% |
| CCc1nc(-c2ccc(OC)cc2)[nH]c1-c1ccncc1 | – | – | – | 106% | – | 115% | – | – | – | – | – | – | 45% | 4% | 72% | 64% | 115% | 104% | 112% | 114% |
| O=C1Nc2ccc3ncsc3c2/C1=C/c1c[nH]cn1 | 60% | 63% | 20% | 4% | 1% | 0% | 64% | 26% | 32% | 4% | 31% | 4% | 3% | 1% | 58% | 19% | 67% | 24% | 132% | 4% |
| O=c1[nH]c2ccccc2n1C1CCN(Cc2ccc(-c3nc4cc5[nH]cnc5cc4nc3-c3ccccc3)cc2)CC1 | 94% | 110% | 94% | 112% | 123% | 106% | 101% | 98% | 98% | 64% | 97% | 91% | 76% | 49% | 91% | 42% | 102% | 91% | 125% | 108% |
| COc1ccc2c(c[n+](C)c3c4cc5c(cc4ccc23)OCO5)c1OC | 93% | 99% | 91% | 126% | – | 83% | – | – | – | 86% | – | – | – | 69% | 92% | 60% | 95% | 92% | 138% | 97% |
